Assay outcomes as filed in PubChem BioAssay.
Compounds with a hit are over-represented: about 4.5% of the library has one in this group of screens.
ssDAF12 agonist: S. stercoralis DAF-12 activation, primary screen. activation, % at 6.8 µM. AID 652126. 370,000 tested, 1% active. HEK293 ssDAF-12/GRIP1 lit1-tk-luc reporter, luminescence; % of 3 µM dafachronic acid response;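 active means activation above the mean over all tested compounds plus 3 SD, cut at about 0.9% in these data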;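 further: 0% = DMSO-only wells and 100% = 3 µM delta7-dafachronic acid wells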
hgDAF-12 ag: agonists of H. glycines DAF-12 nuclear receptor. HEK293 GAL4-hgDAF12 UAS-luciferase reporter, agonist luminescence; normalized to butyrate control. activation, % at 6.8 µM. 370,000 tested, 1.8% active. AID 687014;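 active means activation above a cutoff set at the mean of all screened compounds plus 3 SD, cut at about 10% in these data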;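 further: 0% = DMSO wells and 100% = sodium butyrate wells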
DAX1 inh-1: blocks DAX1 repression of SF-1 activated StAR promoter; HEK293T StAR-luciferase reporter, SF-1/DAX-1 repression relief; inhibition, % at 6.8 µM; 370,000 tested, 1.1% active;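 active means inhibition above the mean over all tested compounds plus 3 SD, cut at about 3.6% in these data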;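 further: 0% = DAX-1 cells with DMSO and 100% = cells lacking DAX-1 with DMSO; higher inhibition means more luminescence from relief of DAX-1 repression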
hcDAF-12 act: activators of H. contortus DAF-12 nuclear receptor. activation, % at 6.8 µM. 370,000 tested, 1.4% active. HEK293 hcDAF-12 lit1-tk-luc reporter, luminescence; 0% DMSO, 100% Δ7-dafachronic acid;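 active means activation above the mean of all tested compounds plus 3 SD, cut at about 5.5% in these data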;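 further: 100% = response to 3 µM Δ7-dafachronic acid high control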
FXN GAA850 act: activators of GAA850 frataxin (FXN) promoter; activation, % at 6 µM; AID 540364; HEK293 lucGAA850 FXN promoter luciferase reporter, 24 h; percent of 10 µM SAHA response; 360,000 tested, 0.56% active;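 active means activation above the average of all compounds screened plus 3 SD, cutoff fixed separately per campaign, cut at about 7.5% in these data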;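 further: 0% = DMSO wells and 100% = 10 µM SAHA wells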
DAX1 inh-2: inhibitors of human orphan nuclear receptor DAX1 (NR0B1); P51843; HEK293 Gal4-DAX1 luciferase reporter, luminescence; inhibition, % at 6.75 µM; 340,000 tested, 0.99% active; AID 504766;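 active means inhibition above the mean over all tested compounds plus 3 SD, cut at about 4.2% in these data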;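 further: 0% = DAX1-transfected cells with DMSO and 100% = empty-vector control cells with DMSO; inhibition shows as a rise in luminescence from relieved DAX1 repression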
Target sequence (P51843 207-470 limits assumed): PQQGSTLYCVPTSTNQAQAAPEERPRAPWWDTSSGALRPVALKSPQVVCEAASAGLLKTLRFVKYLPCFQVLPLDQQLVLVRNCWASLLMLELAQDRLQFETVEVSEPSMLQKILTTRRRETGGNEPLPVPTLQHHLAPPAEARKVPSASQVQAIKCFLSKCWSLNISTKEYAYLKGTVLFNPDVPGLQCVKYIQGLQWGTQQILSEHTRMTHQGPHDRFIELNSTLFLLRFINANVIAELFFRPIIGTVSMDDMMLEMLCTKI
GAA30 counter: activates GAA30 frataxin promoter, counter-screen for GAA850 activators; activation, % at 6 µM; shares compounds with FXN GAA850 act; 1,900 tested, 66% active; HEK293 lucGAA30 FXN promoter luciferase, 24 h; DMSO = 0%, 5 µM ipriflavone = 100%;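 active means mean activation above the mean of solvent-only control wells plus 3 SD, cut at about 22% in these data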;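 further: counterscreen of GAA850 promoter hits where activity marks nonselective or luminescence artifacts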
GAA850 confirm: GAA850 FXN promoter activation confirmation. shares compounds with FXN GAA850 act. HEK293 lucGAA850 FXN promoter luciferase reporter, 24 h; 100% = activation by SAHA. activation, % at 6 µM. 1,900 tested, 86% active. AID 588351;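 active means mean activation above a set limit taken from the primary screen, cut at about 8% in these data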;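 further: 0% = DMSO wells and 100% = 10 µM SAHA wells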
Numbers without * were called inactive.

Screening COc1ccccc1NC(=O)c1cnc(SCC(=O)NCC2CCCO2)n(C)c1=O (stereo unspecified) returned ssDAF12 agonist 0, hgDAF-12 ag 3, DAX1 inh-1 0, hcDAF-12 act 3, FXN GAA850 act 9.5*, DAX1 inh-2 0, GAA30 counter 18 and GAA850 confirm 24*.
`Cc1cccc(/N=C/c2sc3ccccc3c2O)n1` gave ssDAF12 agonist 0, hgDAF-12 ag 7, DAX1 inh-1 2, hcDAF-12 act 3, FXN GAA850 act 3 and DAX1 inh-2 -1.
Screening CC(C)c1ccc(N(C(=O)c2ccco2)C(C(=O)NC2CCCC2)c2ccncc2)cc1 (stereo unspecified) returned ssDAF12 agonist 0, hgDAF-12 ag 10*, DAX1 inh-1 1, hcDAF-12 act 4, FXN GAA850 act 10*, DAX1 inh-2 1, GAA30 counter 106* and GAA850 confirm 38*.
Brc1ccc(-c2csc(N3CCC(c4nn[nH]n4)CC3)n2)cc1 was read as ssDAF12 agonist -1, hgDAF-12 ag 1 and hcDAF-12 act 0.
CCOc1ccc2c(c1)C(N(CCN1CCOCC1)C(=O)Nc1ccccc1)CC(C)(C)O2 (stereo unspecified) was read as ssDAF12 agonist -1, hgDAF-12 ag -3, DAX1 inh-1 0, hcDAF-12 act 0, FXN GAA850 act 0 and DAX1 inh-2 3.
For Cc1ccc2nc(-c3ccc(NS(=O)(=O)c4ccccc4)cc3)sc2c1 the results were ssDAF12 agonist 0, hgDAF-12 ag 4, DAX1 inh-1 1, hcDAF-12 act 0, FXN GAA850 act 2 and DAX1 inh-2 0.
Screening CCCCNc1ccc(C(F)(F)F)cc1S(=O)(=O)NCCc1ccc(F)cc1 returned ssDAF12 agonist -1, hgDAF-12 ag -5, DAX1 inh-1 -2, hcDAF-12 act -3, FXN GAA850 act 12*, DAX1 inh-2 0, GAA30 counter 33* and GAA850 confirm 17*.
Screening COC(=O)[C@]12C[C@H](CC(=O)NCCCCc3ccccc3)C(=O)N(CCC3=CCCCC3)C1=C[C@H](COCc1ccccc1)O[C@@H]2C returned ssDAF12 agonist -1, hgDAF-12 ag 1, DAX1 inh-1 1 and hcDAF-12 act 1.
For Cc1cccc(NC(=O)CSCC(=O)Nc2cc(C(F)(F)F)ccc2N2CCOCC2)c1 the results were ssDAF12 agonist -2, hgDAF-12 ag 3, DAX1 inh-1 0, hcDAF-12 act -2, FXN GAA850 act 14*, DAX1 inh-2 -1, GAA30 counter -1 and GAA850 confirm 9.4*.
Screening Cn1nc(C(=O)Nc2ccc3c(c2)OCO3)c2ccccc2c1=O returned ssDAF12 agonist 2.4*, hgDAF-12 ag 2, DAX1 inh-1 0, hcDAF-12 act -1, FXN GAA850 act 2 and DAX1 inh-2 0.
For Clc1cccc(CNc2ccn3nc(-c4ccccc4)cc3n2)c1 the results were ssDAF12 agonist -1, hgDAF-12 ag 8, DAX1 inh-1 2, hcDAF-12 act 3 and FXN GAA850 act 3.
Screening Cc1ccc(NC(=O)CSc2nnc(-c3cc(-c4ccc(Cl)cc4)n[nH]3)n2N)cc1 returned ssDAF12 agonist -1, hgDAF-12 ag 3, DAX1 inh-1 0 and hcDAF-12 act 4.
`CC(C)OC(=O)CSc1nc(N)c(C#N)c(-c2ccco2)c1C#N` gave ssDAF12 agonist -1, hgDAF-12 ag -2, DAX1 inh-1 -1, hcDAF-12 act 2, FXN GAA850 act 1 and DAX1 inh-2 -1.
Screening COc1cc(OC)nc(Nc2nc(C(N)COCc3ccccc3)cs2)n1 (stereo unspecified) returned ssDAF12 agonist -1, hgDAF-12 ag 1, DAX1 inh-1 0, hcDAF-12 act 0, FXN GAA850 act 7.6*, GAA30 counter 23* and GAA850 confirm 14*.
C[C@@]12C(=O)N(c3cccc(F)c3)C(=O)N1[C@H](c1ccc(Cl)cc1)[C@@H]1C(=O)N(C3CCCCC3)C(=O)[C@@H]12 was read as ssDAF12 agonist -1, hgDAF-12 ag 1, DAX1 inh-1 0, hcDAF-12 act -1, FXN GAA850 act 11*, DAX1 inh-2 -1, GAA30 counter 8 and GAA850 confirm 5.
O=C(N/N=C/C=C/c1ccccc1)c1cccs1 was read as ssDAF12 agonist -1, hgDAF-12 ag 1, DAX1 inh-1 2, hcDAF-12 act 3, FXN GAA850 act -1 and DAX1 inh-2 0.
Screening Cc1ccc(S(=O)(=O)Nc2c(C(=O)O)[nH]c3ccccc23)cc1C returned ssDAF12 agonist 0, hgDAF-12 ag 2, DAX1 inh-1 0, hcDAF-12 act 5.8*, FXN GAA850 act -1 and DAX1 inh-2 0.
O=C1CN(c2nc(-c3cccnc3)nc3sc4c(c23)CCCC4)CCN1 was read as ssDAF12 agonist -2, hgDAF-12 ag -2, DAX1 inh-1 -1, hcDAF-12 act -3, FXN GAA850 act 10*, DAX1 inh-2 -1, GAA30 counter 13 and GAA850 confirm 21*.
CC1(C)C(=O)NCCN1C(=O)CCC(=O)O was read as ssDAF12 agonist -1, hgDAF-12 ag 0, DAX1 inh-1 1, hcDAF-12 act 2, FXN GAA850 act 7.9*, DAX1 inh-2 0, GAA30 counter 16 and GAA850 confirm 5.
CCOC(=O)C(NC(=O)c1cccc(Cl)c1)(OCc1ccc(F)cc1)C(F)(F)F (stereo unspecified) was read as ssDAF12 agonist -1, hgDAF-12 ag 1, DAX1 inh-1 0, hcDAF-12 act 0, FXN GAA850 act -1 and DAX1 inh-2 -2.
O=C1Nc2cc(C(=O)NCCN3CCCCCC3)ccc2S/C1=C/c1ccccc1F was read as ssDAF12 agonist -1, hgDAF-12 ag 0, DAX1 inh-1 1, hcDAF-12 act -1, FXN GAA850 act 5 and DAX1 inh-2 1.
`O=C(Nc1ccccc1C(=O)NC(Cc1ccccc1)C(=O)NC1CCCCC1)c1ccccc1` (stereo unspecified) gave ssDAF12 agonist -1, hgDAF-12 ag 0, DAX1 inh-1 1, hcDAF-12 act -1, FXN GAA850 act 7.7*, DAX1 inh-2 0, GAA30 counter 15 and GAA850 confirm 6.
`CCCCOC(=O)Nc1nc2ccc(OC)cc2s1` gave ssDAF12 agonist -1, hgDAF-12 ag 7, DAX1 inh-1 0, hcDAF-12 act 0, FXN GAA850 act 5 and DAX1 inh-2 1.
